# Calb FLC: affects C. albicans growth with fluconazole; C. albicans CaCi-2 (fluconazole-resistant clinical isolate) + fluconazole, Alamar Blue growth, 48 h; growth inhibition, % (concentration not given with the values); hit rate 0.57% among 300,000;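 active means growth inhibition above about 58% in most replicates, limit read from the data, passing the limit was not always enough; inconclusive means exactly half the replicates above a set limit; inactive means most replicates below a set limit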;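 further: all wells also contain fluconazole at 8 µg/ml as a sub-toxic cotreatment; 0% = median of DMSO wells and 100% = median of geldanamycin control wells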
# CSC inhib: blocks cancer stem cells | cancer stem cell-like cells viability, luminescence | inhibition, % at 7.5 µM | hit rate 1.1% among 300,000; in the data active means inhibition above about 75%; inconclusive means no clear call, values can overlap the other calls; tested in HMLE shEcad cells
# Beta apoptosis: beta cell apoptosis inhibition | INS-1E cytokine-induced death, ATP luminescence, 48 h; percent of positive-control rescue, neutral wells zero | protection from apoptosis, % (test concentration not listed) | hit rate 0.8% among 300,000;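 active means Every replicate reaches about 75%, or at least half do and their mean reaches it too, limit read from the data; inconclusive means At least half of replicates reach the limit but their mean does not; inactive means Under half of replicates reach the limit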;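 further: 0% = cytokine-treated negative control wells and 100% = positive control rescue; higher means more ATP so stronger rescue from cytokine killing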
# Mdm2-MdmX inh: human Mdm2/MdmX binding inhibition | O15151+Q00987 | SaOS-2 split-luciferase Mdm2/MdmX complementation, luminescence | inhibition, % at 8 µM | hit rate 3% among 330,000 | AID 485346;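 active means inhibition of at least 50% at 8 µM in the primary screen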
# Target sequence (O15151 whole entry, looked up): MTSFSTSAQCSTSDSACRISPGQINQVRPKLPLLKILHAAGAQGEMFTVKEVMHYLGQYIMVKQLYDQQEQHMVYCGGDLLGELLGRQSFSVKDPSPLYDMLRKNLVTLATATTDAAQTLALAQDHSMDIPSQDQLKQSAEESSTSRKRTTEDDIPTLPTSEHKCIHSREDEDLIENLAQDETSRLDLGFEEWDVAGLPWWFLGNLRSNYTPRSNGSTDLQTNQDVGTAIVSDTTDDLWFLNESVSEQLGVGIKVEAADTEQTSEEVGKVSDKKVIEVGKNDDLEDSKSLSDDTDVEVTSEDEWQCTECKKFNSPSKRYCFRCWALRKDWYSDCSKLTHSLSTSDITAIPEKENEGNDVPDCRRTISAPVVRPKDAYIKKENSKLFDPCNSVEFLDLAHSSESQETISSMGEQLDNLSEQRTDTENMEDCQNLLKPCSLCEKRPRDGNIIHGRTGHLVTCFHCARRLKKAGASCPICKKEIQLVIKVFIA
# Target sequence (Q00987 whole entry, looked up): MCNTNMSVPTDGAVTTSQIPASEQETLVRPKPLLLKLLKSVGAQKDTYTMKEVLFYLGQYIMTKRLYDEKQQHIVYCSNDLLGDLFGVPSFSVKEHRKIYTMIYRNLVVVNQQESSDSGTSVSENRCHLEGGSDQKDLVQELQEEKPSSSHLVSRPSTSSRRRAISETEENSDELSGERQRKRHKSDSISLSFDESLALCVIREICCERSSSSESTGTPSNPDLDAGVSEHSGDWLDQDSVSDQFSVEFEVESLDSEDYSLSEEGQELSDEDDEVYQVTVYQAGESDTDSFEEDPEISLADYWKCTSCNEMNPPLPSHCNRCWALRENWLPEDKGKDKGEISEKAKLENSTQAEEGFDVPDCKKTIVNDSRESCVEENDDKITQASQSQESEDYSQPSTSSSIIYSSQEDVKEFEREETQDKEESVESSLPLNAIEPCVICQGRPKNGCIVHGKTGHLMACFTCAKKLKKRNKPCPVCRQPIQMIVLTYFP
# MPTP block: inhibitors of mitochondrial permeability transition pore | isolated mouse mitochondria, Ca2+ swelling absorbance, 30 min | inhibition, % at 10 µM | hit rate 1.4% among 360,000 | AID 602449;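 active means inhibition of 50% or more, scaled per plate between neutral and stimulator controls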;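 further: 0% = DMSO wells given calcium and 100% = 1 mM EGTA wells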
# Mdm2-MdmX conf: confirmation of human Mdm2/MdmX interaction inhibitors; Mdm2-MdmX binding, luminescent assay; inhibition, % at 8 µM; shares compounds with Mdm2-MdmX inh; hit rate 55% among 10,000; AID 489028; in the data active means inhibition above about 40%
# FLuc counter: counter-screen for Mdm2/MdmX inhibitors: full-length luciferase. AID 504607. hit rate 77% among 6,200. SaOS-2 full-length luciferase counterscreen, luminescence. shares compounds with Mdm2-MdmX inh. inhibition, % at 8 µM;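 active means mean inhibition at 8 µM reaching about 37%, which flags the compound as non-specific, limit read from the data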;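 further: p53-null SaOS-2 cells with luciferase driven by a doxycycline-inducible promoter; compound on cells about two nights before reading with doxycycline added after day one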
# Numbers without * were called inactive; u = inconclusive; x = no result given; ! = a repeat was not active. Most compounds without a hit are left out; they make up all but 4.8% or so of the library.
SMILES,Calb FLC,CSC inhib,Beta apoptosis,Mdm2-MdmX inh,MPTP block,Mdm2-MdmX conf,FLuc counter
Cc1cc(=O)oc2cc(OCC(=O)NCCc3ccccc3)ccc12,-12.2,2.6,3.3,-9.6,-1.6,x,x
N/C(=N\c1nc2ccccc2o1)NC(=O)c1ccccc1,-6.0,16.4,-4.2,-54.7,1.4,x,x
COc1ccc(C(CCNCc2ccc(OC(C)C)cc2)C(C)C)cc1 (stereo not drawn),14.8,35.0,57.0,84.6*,39.9,38.9,71.1*
O=C1Nc2ccccc2/C1=C/C(=O)c1cccs1,71.8,82.9*,-6.8,64.1*,0.2,23.2,x
Cc1ccc(C)c(NC(=S)NNC(=O)c2csc(C)c2C)c1,-4.8,-1.1,6.5,-27.2,0.6,x,x
COc1cccc(NC(=O)Nc2nc(-c3ccc(OC)c(OC)c3)cs2)c1,15.4,103.7*,16.8,95.6*,19.2,98.5*,52.1*
Cc1ccc(-n2c(=O)[nH]c3cc(C(=O)NC4CCN(Cc5ccccc5)CC4)ccc3c2=O)cc1,-4.0,-8.9,2.3,86.7*,0.7,26.1,x
O=C(CCS(=O)(=O)c1ccccc1)N(CCCN1CCOCC1)c1nc2ccccc2s1,11.6,67.2,x,78.2*,-2.6,43.0*,74.2*
COc1ccc(C(=O)O/N=C(\N)c2ccccc2)cc1,-20.5,-7.5,-3.0,55.0*,3.2,22.1,x
COc1ccccc1N1CCN(C2CCC(C)CC2)CC1 (stereo not drawn),-3.3,-8.1,3.8,-1.6,0.3,x,x
CC(C)c1nnc(NC(=O)c2nc(S(=O)(=O)Cc3ccccc3F)ncc2Cl)s1,1.5,102.4*,-27.1,96.8*,x,45.9*,5.2
COc1ccc(C(NC(=O)c2cccnc2)c2cc(Cl)c3cccnc3c2O)cc1OC (stereo not drawn),6.5,x,91.1*,74.5*,-3.4,77.8*,26.3
Cc1cc(C)nc(NC(=S)Nc2ccc(Br)cc2Cl)c1,-2.4,-12.8,-0.9,51.1*,-0.1,-5.9,x
COc1ccc(-c2cc3c(=O)n(CC(=O)Nc4ccc(C(C)=O)cc4)ncn3n2)cc1,-3.1,-4.7,4.3,57.7*,-0.8,34.2,105.2*
Cn1c(C(=O)NCc2ccccc2)cc2oc3ccccc3c21,13.6,38.2,2.7,88.5*,3.0,86.8*,32.1
CC1(C(=O)NS(=O)(=O)c2ccccc2C(F)(F)F)CCN1C(=O)CCc1cccs1 (stereo not drawn),x,x,x,x,-1.8,x,x
Cc1ccc(S(=O)(=O)N2CCC(C(=O)Nc3nnc(C4CCCC4)s3)CC2)cc1,-4.8,-16.4,-3.7,17.6,2.2,x,x
COc1cccc(NC(=O)c2ccnc(N3CCC(C(=O)NCc4ccccc4OC)CC3)c2)c1,3.0,-16.7,-0.3,-12.0,-1.1,x,x
COc1ccc(-n2nc(C#N)c(Cl)cc2=O)cc1,x,x,x,100.3*,-0.3,100.2*,53.5*
O=C(/C=C/c1ccc(O)c([N+](=O)[O-])c1)c1ccc2ccccc2c1,8.0,-6.2,-9.7,14.4,20.9,x,x
Cc1ccc2[nH]c(=O)c(COC(=O)c3cccs3)cc2c1,9.7,x,-0.4,50.5*,0.5,8.9,x
Cc1[nH]c2ccccc2c1/C=N/Nc1nc2ccccc2[nH]1,-14.4,43.8,118.3*,61.5*,3.9,-6.7,x
O=C(NC1CCCCC1)C1c2ccccc2OCC(=O)N1Cc1ccccc1 (stereo not drawn),x,x,x,x,0.0,x,x
Cc1nc2c(sc3nc(N4CCOCC4)c4c(c32)CC(C)(C)OC4)c(-c2ccc(Cl)cc2)c1C(=O)O,-2.7,40.3,8.3,64.5*,4.6,31.9,x
COc1ccc(S(=O)(=O)N2CCCCC2c2cc(C(=O)NCc3cccnc3)no2)cc1 (stereo not drawn),x,x,x,x,-0.1,x,x
SMILES,Calb FLC,CSC inhib,Beta apoptosis,Mdm2-MdmX inh,MPTP block,Mdm2-MdmX conf,FLuc counter
CCc1ccc(-c2nc(CN3CCC(C(=O)N4CCN(c5ccccc5)CC4)CC3)c(C)o2)cc1,u,12.8,11.8,53.5*,3.4,40.2*,85.7*
CCOC(=O)c1sc2nc(CSc3ccccc3)nc(NCCN(C)C)c2c1C,8.6,9.0,11.9,51.2*,8.0,15.8,x
COc1ccc(-c2c(C#N)c(N)nc3c2CCc2ccccc2-3)cc1OC,u,52.9,67.8,89.0*,x,85.1*,50.1*
CC(C)C[C@@H]1COc2cc(N3CCC[C@H]3CO)ccc2S(=O)(=O)N1,x,x,x,x,-0.4,x,x
Cc1ccc(N2CCN(C(=O)c3ccccc3)CC2)c(C)c1,3.1,-3.5,1.2,6.0,-0.5,x,x
CCCn1c(N)c(C(=O)CSc2nc3ccccc3c(=O)n2Cc2ccccc2)c(=O)[nH]c1=O,2.9,19.8,5.3,14.5,-1.4,x,x
COc1ccc(/C=C2\N=C(SC)N(c3ccccc3OC)C2=O)cc1,2.8,71.3,20.9,98.4*,3.0,94.5*,47.2*
CCOC(=O)c1c(NC(=O)COc2cccc3c2CCN(CC)C3=O)sc2c1CCC2,-3.9,-1.2,-3.1,59.9*,8.4,18.6,x
NC(=NCCCCCCN=C(N)/N=C(\N)Nc1ccc(Cl)cc1)/N=C(\N)Nc1ccc(Cl)cc1,105.7*,78.2*!,119.7*,90.5*,19.2,66.1*,56.8*
Cc1ccc2nc(NC(=O)C3CCN(c4ncnc5sc(C)c(C)c45)CC3)sc2c1,-3.4,-2.8,3.2,28.8,-0.6,x,x
O=C(O)Cc1ccc(O)c(O)c1,-10.1,-5.6,-5.0,7.8,-1.4,x,x
Cc1ccccc1/C=N/Nc1nc2ccccc2[nH]1,6.4,-26.0,x,-1.1,2.6,x,x
N/C(=N\OC(=O)CC(c1ccccc1)c1ccccc1)c1cccnc1,15.9,22.3,1.8,88.3*,-1.0,63.8*,99.6*
Cc1ccc(-c2c3c(nc4sc(C(N)=O)c(N)c24)CCCC3)o1,38.4,-1.1,-3.6,28.0,-0.5,x,x
CC(C)NC(=O)C1(C)CCN1C(=O)c1ccccc1 (stereo not drawn),x,x,x,x,-2.1,x,x
COc1ccc(-c2cc(C(F)(F)F)n3ncc(C(=O)N4CCc5ccccc5C4)c3n2)cc1,-5.8,8.1,9.2,54.2*,-0.7,22.4,x
Cc1cccc(NCc2ccc(O)c3ncccc23)c1C,104.2*,-5.9,8.1,74.4*,1.3,72.7*,41.7*
CCCc1ccc2c(C(F)(F)F)cc(C(F)(F)F)cc2n1,x,x,x,x,0.3,x,x
Cc1ccc(NC(=O)CSc2nc3ccc(Nc4nc(N5CCOCC5)nc(N5CCOCC5)n4)cc3s2)cc1,-12.2,55.9,41.0,94.9*,0.5,41.2*,26.2
O=S(=O)(NC(=S)c1ccccc1)c1ccccc1,-1.0,3.0,x,-2.4,1.7,x,x

# High-throughput results deposited in PubChem by several laboratories.
